Assay outcomes as filed in PubChem BioAssay.
In the library only some 32% were active in any assay of this set; here they are far more common.
PostGolgi yeast = phenotypic screen on post-Golgi transport, primary screen; hit rate 0.9% among 98,000; inhibition, % at 10 µM; post-Golgi transport phenotypic cell assay;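 further: yeast cells grown in 1536-well plates; yeast grown about 18 h at 30C before absorbance read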
CYP2C19 inh = blockers of cytochrome P450 2C19 activity – biochemical, luminescence, ADME assay, primary screen | P33261 | CYP2C19 Supersomes, luciferin-H EGE luminescence, 30 min | inhibition, % at 5 µM | hit rate 21% among 96,000 | AID 778, 2007;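 active means CYP2C19 inhibition above a set limit at 5 µM in the primary screen, cut at about 50% in these data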;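 further: plate controls were negative control wells for no effect and 2.5 mM tranylcypromine positive control for full effect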
CYP2C19 activ = human CYP2C19 activators, primary screen, biochemical, luminescence; AID 1025, 2008; Cytochrome P450 2C19 (Homo sapiens), P33261; activation factor at 5 µM; recombinant CYP2C19, luciferin-H EGE luminescence; active compounds read high; 0 = fully inhibited enzyme, 1 = untreated enzyme; 96,000 tested, under 10 active;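 active means activation factor of at least 2 at 5 µM in the primary screen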;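 further: 0 = wells with 2.5 mM tranylcypromine and 1 = vehicle-only wells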
CYP2C9 inh = blockers of cytochrome P450 2C9 activity – biochemical, luminescence, ADME assay, primary screen; P11712; CYP2C9 Supersomes, luciferin-H conversion; inhibition, % at 5 µM; hit rate 20% among 96,000;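 active means blocking of liver enzyme CYP2C9 beyond about 50% at 5 µM, limit read from the data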
Target sequence (P11712 whole entry, looked up): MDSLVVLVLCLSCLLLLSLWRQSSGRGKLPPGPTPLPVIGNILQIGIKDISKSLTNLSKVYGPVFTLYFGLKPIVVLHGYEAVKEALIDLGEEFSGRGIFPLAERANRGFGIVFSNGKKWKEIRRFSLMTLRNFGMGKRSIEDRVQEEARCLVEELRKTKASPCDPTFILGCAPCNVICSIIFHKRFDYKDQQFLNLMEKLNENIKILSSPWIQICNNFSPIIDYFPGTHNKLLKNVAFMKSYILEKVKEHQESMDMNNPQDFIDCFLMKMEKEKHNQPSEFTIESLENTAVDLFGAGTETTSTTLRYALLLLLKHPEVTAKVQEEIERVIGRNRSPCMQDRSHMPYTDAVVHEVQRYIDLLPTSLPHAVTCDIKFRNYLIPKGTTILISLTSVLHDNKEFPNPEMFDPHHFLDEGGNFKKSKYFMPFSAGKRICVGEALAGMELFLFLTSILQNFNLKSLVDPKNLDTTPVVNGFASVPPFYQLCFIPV
PostGolgi ctrl = growth inhibition of yeast control strain, primary screen, counter-screen for post-Golgi transport modulator project. inhibition, % at 10 µM. hit rate 5% among 98,000. efflux-deficient yeast background strain, growth absorbance A615, 16 h
CYP2C9 act = human CYP2C9 activators, primary screen, biochemical, luminescence | Cytochrome P450 2C9 (Homo sapiens), P11712 | recombinant CYP2C9, luciferin-H conversion; active compounds read high; factor 1 = untreated enzyme, 0 = blocked | activation factor at 5 µM | hit rate 1.4% among 96,000 | AID 1024, 2008;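 active means activation factor of 2 or more for CYP2C9 at a 5 µM dose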;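 further: 0 = sulfaphenazole-blocked wells and 1 = vehicle-only wells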
* = called active by the depositor; nt = no result given; ! = not confirmed by another sample. Unless noted, no stated cut-off is given here; in the data, active means inhibition above about 30%; inactive means the rest.

SMILES	PostGolgi yeast	CYP2C19 inh	CYP2C19 activ	CYP2C9 inh	PostGolgi ctrl	CYP2C9 act
O=C(CN(CCc1ccccc1)C(=O)CNS(=O)(=O)c1ccccc1)NCC1CCCO1 (stereo not given)	6	9	0.9	-7	16	1.1
O=C(CNC(=O)Cn1ccc2ccccc2c1=O)NCCCN1CCCCCC1	-4	-17	1.2	-17	12	1.2
CCOC(=O)C1CCN(C(=O)COc2cc(C)c(Br)cc2C)CC1	11	91*	0.1	48	23	0.5
OC(c1ccc(Cl)cc1)c1nnc(-c2ccccc2)o1 (stereo not given)	5	100*	0	88*	-10	0.1
CN(CCc1ccccn1)S(=O)(=O)c1ccccc1F	nt	64*	0.4	-33	nt	1.3
CCS(=O)(=O)c1ccc(NC(=O)c2ccccc2Cl)c(O)c1	-5	4	1	53*	6	0.5
CCOC(=O)NC(=O)CSc1nc2ccc(OCC)cc2[nH]1	-5	15	0.9	9	-1	0.9
Cc1ccc2nc(N3CCN(S(=O)(=O)c4ccc5c(c4)OCCO5)CC3)c(C#N)cc2c1	-5	70*	0.3	50*	29	0.5
Cc1cc(C)n2nc(SC3CCCCN(C(=O)c4ccc(F)cc4)C3=O)nc2n1 (stereo not given)	1	-2	1	8	15	0.9
Cc1nc2ccc(S(=O)(=O)NC(C(=O)N3CCC(C)CC3)C(C)C)cc2s1 (stereo not given)	-5	13	0.9	29	-1	0.7
COC(=O)NC1CSCC1OC(=O)CCN1C(=O)c2ccccc2C1=O (stereo not given)	1	46	0.5	3	0	1
COC(=O)c1[nH]c2cc(OC)ccc2c1NC(=O)CCN1CCN(c2cccc(C)c2C)CC1	7	4	1	26	0	0.7
Cc1nc(-n2ncc(C#N)c2N)c2c3c(sc2n1)CCC3	3	-3	1	6	16	0.9
O=C(COc1cccc(-n2cnnn2)c1)N1CCOCC1	-2	-10	1.1	5	26	0.9
Cc1cc(Nc2ccccc2)n(-c2nc3ccccc3[nH]2)n1	3	23	0.8	69*	41*	0.3
O=C(O)c1ccccc1NCN1C(=O)C2CC=C(Cl)CC2C1=O (stereo not given)	8	3	1	2	14	1
O=C(Cc1ccc(Br)cc1)N1CCN(c2ccccc2O)CC1	-4	96*	0	81*	21	0.2
COC(=O)C1=CN(Cc2cccs2)C=C(C(=O)OC)C1c1cccc(OC)c1OC	3	-2	1	11	2	0.9
O=C1CC(N2CCN(c3ccc(S(=O)(=O)N4CCCC4)cc3)CC2)C(=O)N1c1ccc(F)cc1 (stereo not given)	3	16	0.8	34	0	0.7
COc1ccc(-n2c(=S)[nH]c3cc(C(=O)NCCCN4CCCC4=O)ccc3c2=O)c(OC)c1	-4	-7	1.1	0	-7	1
Cc1noc(C)c1CSc1nc2ccccc2c(=O)n1-c1ccc(Cl)cc1	-6	71*	0.3	96*	38*	0
COCc1cc(=O)[nH]c(/N=C(\N)Nc2ccccc2C)n1	2	-5	1	-1	-3	1
CCOc1ccc(OCC)c2sc(C)nc12	-2	42	0.6	17	14	0.8
Cc1nc(SCC(=O)c2ccccc2)n[nH]1	-5	38	0.6	52*	3	0.5
CCC(=O)N1CCc2cc(Br)cc(S(=O)(=O)NCCN3CCCCC3C)c21 (stereo not given)	-1	3	1	-25	1	1.2
SMILES	PostGolgi yeast	CYP2C19 inh	CYP2C19 activ	CYP2C9 inh	PostGolgi ctrl	CYP2C9 act
COc1cc2cc(C(N)=O)c(N)nc2cc1OC	-5	-11	1.1	-4	6	1
CCOc1cc(C(=O)OCC(=O)c2c[nH]c3ccccc23)ccc1OCC(=O)N1CCOCC1	3	29	0.7	41	0	0.6
Cc1cc(C(=O)CSc2nnc(-c3cccc(F)c3)n2N)c(C)n1Cc1ccc2c(c1)OCO2	-4	40	0.6	43	13	0.6
CC1=C(C(=O)OCC2CCCO2)C(c2cccc(C(F)(F)F)c2)C2=C(CC(c3ccco3)CC2=O)N1 (stereo not given)	3	94*	0.1	88*	-5	0.1
Cc1ccc(NC(=O)N2CCC(c3nc4c(nnn4Cc4cccc(Cl)c4)c(=O)[nH]3)CC2)cc1	-4	94*	0.1	100*	-1	0
CC(=O)Cc1nsc(NC(=O)c2ccc(-c3ccccc3Cl)o2)n1	1	24	0.8	29	4	0.7
CCC(C)(C)NC(=O)CN(Cc1cccs1)C(=O)CNS(=O)(=O)c1ccc(C)cc1	1	-1	1	-13	7	1.1
COc1ccccc1OCc1nc(C#N)c(NCc2ccco2)o1	0	74*	0.3	80*	1	0.2
CCc1c(C)nc2ncnn2c1NCCc1ccccc1	0	64*	0.4	43	16	0.6
COc1ccccc1-c1cc(C(=O)N2CCc3ccccc3C2)c2ccccc2n1	1	48	0.5	64*	52*	0.4
Cc1ccccc1OCc1nc(-c2ccccc2)no1	-7	-1	1	-8	12	1.1
COc1ccc(O)c(C(=O)CC(=O)c2ccccc2)c1	12	40	0.6	27	33*	0.7
Cn1nc(C(=O)N2CCN(S(=O)(=O)c3ccccc3)CC2)c2ccccc2c1=O	-1	-6	1.1	2	11	1
O=C(CSc1nc2ccccc2[nH]1)NC(=O)NCc1ccco1	13	57*	0.4	22	19	0.8
COc1cc(NC(=O)Cc2ccccc2)cc(OC)c1	-1	94*	0.1	38	-7	0.6
CCOC(=O)N1CCN(c2nc(-c3ccc(OC)cc3)no2)CC1	-2	23	0.8	22	14	0.8
Cc1noc(/C=C/N(C)C)c1S(=O)(=O)N1CCCC(C(=O)NCc2ccc(Cl)cc2)C1 (stereo not given)	2	50	0.5	77*	6	0.2
COc1ccc(S(=O)(=O)NCCc2csc(C)n2)cc1C	9	74*	0.3	-24	-1	1.2
CCOc1cc(-c2ccccc2)nc(N)n1	0	42	0.6	17	-3	0.8
Cc1cc(C)n(-c2ncnc3sc(C)c(C)c23)n1	-6	3	1	-16	4	1.2
COC(=O)c1cccc(NC(=O)Cn2nnc3ccccc32)c1	2	64*	0.4	96*	-5	0
